Compound activity (PubChem)
This is a sample that favours compounds with a hit; in the whole collection about 1.7% have one here.
PfHsp40 yeast – restores yeast growth despite PfHsp40 toxicity; S. cerevisiae expressing PfHsp40, growth rescue, ATP luminescence; growth rescue, % at 12.5 µM; 340,000 compounds, 0.68% hits; in the data active means growth rescue above about 28%, passing the limit was not always enough;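 further: yeast W303a lacking pdr1 and pdr3 grown in galactose medium; growth measured after three days at 30 °C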
PriA SSB inh – blocks PriA binding to SSB C-terminal tail | AlphaScreen SSBct-PriA binding, biotinylated peptide | 430,000 compounds, 0.6% hits | AID 1272365 | inhibition, % at 33 µM; in the data active means inhibition mostly above about 37%, no sharp cut-off; inactive means mostly below about 20%;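 further: plate controls were negative control peptide for no effect and reference peptide for full effect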
Yp Topo-I inh – inhibitors of Yersinia pestis topoisomerase I; Y. pestis Topo-I cleavage product accumulation, plate reader; activity, % at 10 µM; 360,000 compounds, 0.064% hits; AID 504884; in the data active means activity above about 50%, passing the limit was not always enough
PrPC TRFRET – cell surface PrPC inhibition, primary TR-FRET screen; P04156; TR-FRET read-out; inhibition, % at 13.8 µM; 370,000 compounds, 0.43% hits; in the data active means inhibition above about 24%; further: 0% = median of the test wells and 100% = reference compound wells
BJeLR viability – kills HRASV12-expressing BJeLR cells. BJeLR (HRASV12) viability, CellTiter-Glo ATP luminescence, 48 h. AID 1554. inhibition, % (no concentration beside the values). 300,000 compounds, 0.17% hits; in the data active means inhibition above about 50%
PrP UTR inh – inhibition of PrP 5' UTR reporter expression; cell-based PrP 5' UTR mRNA reporter, plate reader; inhibition, % (test concentration not listed); 340,000 compounds, 0.35% hits; AID 488862; in the data active means inhibition above about 52%; further: 0 = median of the neutral control wells
The depositor's hits bear a star; i = inactive; nt = no result given.

SMILES	PfHsp40 yeast	PriA SSB inh	Yp Topo-I inh	PrPC TRFRET	BJeLR viability	PrP UTR inh
O=C(NCC(O)c1ccoc1)c1ccccc1C(F)(F)F (stereo not given)	nt	4.0	nt	nt	nt	nt
CCOc1ccc(NC(=O)CSc2ccc(-c3ccccn3)nn2)cc1	22.2	16.2	3.8	4.8	9.9	-27.8
O=C(Cn1ncccc1=O)N1C2CCC1CC(S(=O)(=O)c1ccccc1)C2 (stereo not given)	nt	88.0*	nt	nt	nt	nt
Cc1ccc(/C=N/NC(=O)c2cc(-c3ccncc3)nc3ccccc23)o1	-1.9	nt	10.5	8.9	58.7*	-0.2
CCCCCn1c(NS(=O)(=O)c2ccc(Cl)cc2)c(S(=O)(=O)c2ccc(C)cc2)c2nc3ccccc3nc21	nt	43.0	nt	nt	nt	nt
O=C(CSc1ncnc2c1nnn2Cc1ccc(Cl)cc1)N1CCCc2ccccc21	nt	-11.0	nt	nt	nt	nt
CC(C)(C)c1cc(NC(=O)C2CN(S(C)(=O)=O)C2)on1	nt	-6.0	nt	nt	nt	nt
COc1ccc(NC(=S)Nc2ccc(N)c([N+](=O)[O-])c2)cc1	-1.2	38.9*	-13.8	-29.5	-0.1	-17.7
Cc1cc(C)c(S(=O)(=O)NCCCn2ncccc2=O)cc1C	nt	5.0	nt	nt	nt	nt
CC(=O)NCCC(=O)NCC1(N(C)Cc2ccccc2)Cc2ccccc2C1	-1.9	-14.8	-0.6	1.7	-4.2	-49.8
CC(C)N(CC#CCNC(=O)c1ccccc1Br)C(C)C	nt	-10.0	nt	nt	nt	nt
COc1ccc(Cc2nnc3n2N=C(c2cc4ccccc4o2)CS3)cc1OC	6.3	2.1	54.2*	-1.0	1.5	6.6
CCOC(=O)C=C1Nc2ccccc2OC1=O	nt	7.7	nt	nt	nt	nt
O=C(Nc1ccncc1)c1ccc(=O)n(Cc2cccc(F)c2)c1	nt	13.0	nt	nt	nt	nt
Cc1cc(C)c(C)c(S(=O)(=O)NCCc2ccccc2)c1C	nt	-11.0	nt	nt	nt	nt
O=C(N/N=C/c1ccccc1Cl)c1[nH]c2ccc(Br)cc2c1-c1ccccc1	3.3	i	5.8	-2.2	60.5*	39.5
COc1ccc(NC(=O)Cn2nnc(-c3ccccc3NC(=O)c3cccs3)n2)cc1	64.7*	2.4	20.0	9.7	20.1	-18.2
CC(C)c1nc(-c2ccccn2)cs1	nt	7.2	nt	nt	nt	nt
O=C(c1ccc(F)c(F)c1)N1CCN(Cc2nc(-c3ccc(F)cc3)cs2)CC1	nt	-12.0	nt	nt	nt	nt
CC(C)n1cnc2c(NCc3ccccc3)cc(Cc3ccc(F)cc3)cc21	115.4*	-3.5	5.1	4.4	nt	-11.3
CCCCn1c(NS(=O)(=O)c2ccc(C)cc2)c(S(=O)(=O)c2ccc(C)cc2)c2nc3ccccc3nc21	nt	61.8*	nt	nt	nt	nt
O=C(c1ccc2c3n(nc2c1)-c1ccccc1CO3)N1CCCCC1	-1.9	-1.9	15.9	-14.0	59.5*	-2.1
Cc1csc2ncc(C(=O)NC(c3ccccc3)c3ccccc3)c(=O)n12	nt	0.0	nt	nt	nt	nt
N#CC(c1ccccc1)c1ccc2c(C(F)(F)F)cc(C(F)(F)F)nc2n1 (stereo not given)	-0.7	77.3*	-7.3	-1.1	14.0	-17.3
O=C(CSCc1ccccc1)NCCn1ccnc1-c1ncccn1	nt	42.0*	nt	nt	nt	nt
SMILES	PfHsp40 yeast	PriA SSB inh	Yp Topo-I inh	PrPC TRFRET	BJeLR viability	PrP UTR inh
COc1cc2sc3cc(NCc4ccc(C)o4)ccc3c(=O)c2cc1OC	1.9	10.3	21.2	-3.7	nt	-38.9
N#Cc1nc(-c2cccs2)oc1NCc1ccc2c(c1)OCO2	8.0	48.2*	8.8	9.1	-4.3	1.0
CCOC(=O)c1cc2c(=Cc3ccc(N(C)C)cc3)c3ccccc3n2[n+]1C	284.4*	33.8	-40.7	-25.4	nt	-0.2
O=C(CSc1ccc2nnc(-c3cccs3)n2n1)Nc1nccs1	nt	-4.0	nt	nt	nt	nt
N#CCCn1cc(C(=O)Nc2ccccc2Cl)c(-c2ccc(F)cc2)n1	46.9*	-12.3	1.5	6.7	-8.1	-10.2
COc1ccc(N=Nc2ccc3ccccc3c2)c(O)c1	0.0	34.3	1.4	-14.9	5.4	4.3
Cc1c(Cc2ccccc2)c(NCCN(C)C)n2c(nc3ccccc32)c1C#N	170.6*	-12.4	-5.6	-9.0	21.5	-3.5
CN1CCN(S(=O)(=O)c2cccc(C(=O)Nc3nc(-c4ccccn4)cs3)c2)CC1	nt	123.5*	nt	nt	nt	nt
O=C(CCCCCCCCCCC(=O)NCc1cccnc1)NCc1cccnc1	-0.7	-9.5	-3.6	12.0	74.3*	-61.0
